Screening data from PubChem.
HTRA1 inhibitor = inhibitors of human serine peptidase HTRA1; inhibition, % at 5.96 µM; Q92743; 340,000 tested, 0.5% active; recombinant HTRA1, FP-rhodamine activity-based probe, fluorescence polarization; in the data active = inhibition above about 36%
DAGLB inhibitor = diacylglycerol lipase beta (human) inhibition. inhibition, % at 5.17 µM. Q8NCG7. 340,000 tested, 0.059% active. HEK293T DAGLB membrane lysate, EnzChek fluorogenic substrate; in the data active = inhibition above about 34%
PAFAH1B3 FP inh = blocks human PAF acetylhydrolase 1B catalytic subunit 3 | inhibition, % at 3.39 µM | recombinant PAFAH1B3, FP-rhodamine probe, fluorescence polarization | AID 492972 | 340,000 tested, 0.28% active | Q15102;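 active = inhibition above the screen-wide average of all tested compounds plus 3 SD, cut at about 25% in these data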
PAFAH1B2 FP inh = inhibitors of human PAFAH1B2; AID 492953; recombinant PAFAH1B2, FP-rhodamine activity probe, fluorescence polarization; P68402; 340,000 tested, 1.2% active; inhibition, % at 3.39 µM;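 active = inhibition above the mean of all tested compounds plus 3 SD, cut at about 24% in these data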
pPAFAH FP inh = pPAFAH (human) enzyme inhibition; AID 463082; recombinant pPAFAH, FP-rhodamine probe fluorescence polarization; Q13093; inhibition, % at 3.39 µM; 330,000 tested, 1.5% active;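 active = inhibition above the mean inhibition across the screen plus 3 SD, cut at about 25% in these data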;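 also: inhibitors block binding of the rhodamine activity-based probe so polarization drops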
Target sequence (Q13093 whole entry, looked up): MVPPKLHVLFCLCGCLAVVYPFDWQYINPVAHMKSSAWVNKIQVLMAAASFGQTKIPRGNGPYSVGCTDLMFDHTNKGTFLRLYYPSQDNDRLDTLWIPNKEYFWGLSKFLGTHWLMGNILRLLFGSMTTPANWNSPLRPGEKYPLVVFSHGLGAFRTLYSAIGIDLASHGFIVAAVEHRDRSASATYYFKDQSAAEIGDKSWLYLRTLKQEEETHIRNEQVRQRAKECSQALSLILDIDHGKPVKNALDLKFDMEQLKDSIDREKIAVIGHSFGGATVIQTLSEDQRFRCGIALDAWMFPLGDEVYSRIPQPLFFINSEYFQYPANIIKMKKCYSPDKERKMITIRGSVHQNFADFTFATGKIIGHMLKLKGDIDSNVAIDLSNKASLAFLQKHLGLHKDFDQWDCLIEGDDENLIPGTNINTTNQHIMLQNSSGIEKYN
PAFAH2 inh = inhibitors of human PAFAH2; 340,000 tested, 0.99% active; recombinant PAFAH2, FP-rhodamine activity probe, fluorescence polarization; Q99487; AID 492956; inhibition, % at 3.39 µM;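 active = inhibition above the mean over all tested compounds plus 3 SD, cut at about 30% in these data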;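 also: inhibitors block probe labeling of enzyme so polarization drops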
A number is an active result; n = inactive; x = no result shown. An excerpt weighted towards active compounds, which were near 2.8% of everything screened.

SMILES	HTRA1 inhibitor	DAGLB inhibitor	PAFAH1B3 FP inh	PAFAH1B2 FP inh	pPAFAH FP inh	PAFAH2 inh
O=C(COc1ccc(Cl)cc1)NNC(=O)C(=O)NC1CCCCC1	n	n	n	n	n	n
C[n+]1cccc2c(Br)ccc([O-])c21	n	n	n	n	n	n
CCOc1ccc2[nH]c(=O)c(CN(Cc3nnnn3Cc3ccco3)C3CCCCC3)cc2c1	n	n	n	n	n	n
O=C(O)c1ccc(/C=N/Nc2ccc(S(=O)(=O)N3CCCC3)cc2[N+](=O)[O-])cc1	n	n	n	n	n	n
N/C(Cc1ccc(Cl)cc1Cl)=N\OC(=O)c1ccc(Br)o1	n	n	n	n	n	n
CC(C)N1CC=C2C(C#N)=C(N)C(C#N)(C#N)[C@H](c3ccoc3)[C@H]2C1	x	x	x	x	28.6	x
CC(Oc1ccc(Cl)cc1)c1ccnn1S(=O)(=O)c1ccccc1 (stereo not drawn)	n	n	n	51	n	n
CCOC(=O)C(=O)NC1CC=CCC1c1ccc2c(c1)OCO2 (stereo not drawn)	n	n	n	n	x	n
CC(C)OC(=O)NC(c1ccccc1)C(Cl)(Cl)Cl (stereo not drawn)	n	n	n	24	n	n
CC1(C)CC2CC(C)(CN2S(=O)(=O)c2cccc(N)c2)C1 (stereo not drawn)	n	n	n	24	n	n
O=C(O)c1ccccc1N=Nc1c(O)[nH]c2ccc([N+](=O)[O-])cc12	n	n	n	n	n	37
CN1OC(COC(=O)c2ccc(Cl)cc2Cl)CC1c1ccccc1 (stereo not drawn)	n	n	n	n	26	n
O=C(COC(=O)CC1CC2CCC1C2)NCc1ccc(Cl)cc1 (stereo not drawn)	n	n	n	n	n	n
O=C(CSc1ncn[nH]1)NCCc1ccc(Cl)cc1	n	n	n	31	n	n
CC(OC(=O)c1cc(Br)ccc1O)C(=O)Nc1ccc(S(=O)(=O)N2CCCC2)cc1 (stereo not drawn)	n	n	n	n	26	n
COc1cc(C(=O)O/N=C(\N)Cc2ccc([N+](=O)[O-])cc2)cc(OC)c1OC	x	x	x	x	n	x
O=C(CSc1n[nH]c(-c2ccc(S(=O)(=O)NC3CCCCC3)cc2)n1)N1CCCC1	n	n	n	n	28	n
Oc1ccc(Nc2nc3ccccc3nc2Nc2ccc(O)cc2)cc1	n	n	40	27	n	n
Cc1cc(C(=O)N/N=C/c2ccc(-c3cccc(Cl)c3)o2)n[nH]1	n	n	n	n	n	n
NC(=O)c1ccsc1NC(=O)COC(=O)c1c(F)cccc1Cl	n	n	n	n	n	n
N/C(CCS(=O)(=O)c1ccc(Cl)cc1)=N\OC(=O)c1ccc(Cl)cc1	n	n	n	n	n	n
COc1ccc2oc(=O)c(-c3csc(Nc4ccc(O)cc4)n3)cc2c1	n	n	n	n	29.1	n
O=C(CSc1ccc(F)cc1)NC(=O)NCc1ccccc1	n	n	n	28	n	n
CC(C)(C)c1ccc(NC(=O)COC(=O)c2ccc3ncsc3c2)cc1	n	n	n	n	n	n
CCCNC(=O)c1cccc(S(=O)(=O)N2CC3(C)CC2CC(C)(C)C3)c1 (stereo not drawn)	n	n	n	26	n	n
SMILES	HTRA1 inhibitor	DAGLB inhibitor	PAFAH1B3 FP inh	PAFAH1B2 FP inh	pPAFAH FP inh	PAFAH2 inh
C/C(=N\NC(=O)c1nc2ccccn2c1C)c1cc2ccccc2o1	n	n	n	n	n	n
O=C(CSc1ncn[nH]1)Nc1ccc(Cl)c(S(=O)(=O)N2CCOCC2)c1	n	n	n	n	n	n
CCC(=O)N(Cc1c(C)nn(-c2ccccc2)c1Cl)c1ccc(Cl)cc1	n	n	n	24	n	n
COc1ccccc1CNC(=O)CN1c2cccc3cccc(c23)S1(=O)=O	n	n	n	n	30.8	n
CCN1C(=O)[C@H]2[C@@H](c3ccc(-c4cccc(Cl)c4)cc3)N[C@@](C)(C(=O)OC)[C@H]2C1=O	n	n	n	n	34	n
O=C(c1ccccc1)N1CCCc2ccccc21	n	n	n	n	n	n
O=C(CSc1ccccc1)NCCc1ccc(F)cc1	n	n	n	27	n	n
C=C1CCC[C@]2(C)C[C@H]3OC(=O)C(CNC(C)(CO)CO)[C@H]3CC12 (stereo partly drawn)	n	n	n	28	n	33
Cc1ccsc1C(=O)OCC(=O)NCc1cccs1	n	n	x	x	x	x
COC(=O)c1ccc(CNC(=O)C2CCC(=O)N(CCN3CCOCC3)C2)cc1 (stereo not drawn)	n	n	n	n	x	n
O=C(COC(=O)c1c(F)cccc1F)Nc1ccc2c(c1)OCO2	n	n	n	n	x	n
CN1CCN(CCC=C2c3ccccc3Sc3ccc(S(=O)(=O)N(C)C)cc32)CC1	n	n	n	n	28	n
O=C(OC[C@H]1O[C@@H](OC(=O)c2cc(O)c(O)c(OC(=O)c3cc(O)c(O)c(O)c3)c2)[C@H](OC(=O)c2cc(O)c(O)c(OC(=O)c3cc(O)c(O)c(O)c3)c2)[C@@H](OC(=O)c2cc(O)c(O)c(OC(=O)c3cc(O)c(O)c(O)c3)c2)[C@@H]1OC(=O)c1cc(O)c(O)c(OC(=O)c2cc(O)c(O)c(O)c2)c1)c1cc(O)c(O)c(OC(=O)c2cc(O)c(O)c(O)c2)c1	x	x	x	x	70	x
Cc1ccc(OCC(=O)NCC2CCCO2)c(C)c1 (stereo not drawn)	n	n	n	n	n	n
O=C(O)c1cccc(S(=O)(=O)N(Cc2ccccc2)c2cccc(C(F)(F)F)c2)c1	n	n	n	n	28	n
O=C(COC(=O)C1CC1)Nc1ccc(Oc2ccccc2)cc1	n	n	n	n	27	91
CC(=O)C[C@H](O)CC(=O)[C@H]1OC(=O)CCCCCCCCc2ccccc21	n	n	n	37.2	n	n
CCc1cc2ccc(C)cc2nc1SCC(=O)NC1CCCC1	n	n	n	n	n	n
CC1=C(C(=O)N2CCOCC2)C(c2ccccc2F)NC(=O)N1 (stereo not drawn)	n	n	n	n	n	n
Cc1ccc2c(c1)-c1ccccc1S(=O)(=O)N2	n	n	n	n	n	n
Cc1cc(C(=O)OCC(=O)Nc2sc3c(c2C#N)CCC(C)C3)c2ccccc2n1 (stereo not drawn)	n	n	n	n	25	n
CC1CCCN(C(=O)c2cc(S(=O)(=O)N3CCCCC3)c[nH]2)C1 (stereo not drawn)	n	n	n	n	n	n
CCN(CC)C(=O)COC(=O)c1cc(-c2ccco2)nc2ccccc12	n	n	n	n	x	n
O=C(COC(=O)c1ccc(O)cc1O)Nc1ccc2ccccc2c1	n	n	n	n	n	n
CCCOc1ccc(C(CC(=O)O)NC(=O)C(c2ccccc2)c2ccccc2)cc1 (stereo not drawn)	n	n	n	26.0	n	n
CC(=O)OCC1=C(C(=O)O)N2C(=O)C(NC(=O)c3ccc(COc4ccc(Cl)cc4)o3)C2SC1 (stereo not drawn)	n	n	n	25	26	n
O=C(c1cc2ccccc2o1)N1CCN(S(=O)(=O)c2ccc(F)c(F)c2F)CC1	n	n	n	n	n	n
COc1cc(NC(=O)Nc2ccc(Cl)c(Cl)c2)c(C(=O)O)cc1OC	n	n	n	25	30	n
Cc1cccc(OCC(=O)OCC(=O)N2CCN(C(=O)c3ccco3)CC2)c1C	n	n	n	n	27	n
C=CCOC(=O)C(=O)/C=C/c1ccc2c(c1)Cc1ccccc1-2	n	n	n	n	27	n
